Where “and” joins values, the source holds several entries; their conditions need not be identical. Equal values may be shown once. Records with an inconclusive call do not appear. The source holds several records for some structures; these can differ, active in one and inactive in another. Unmarked numbers belong to inactive results. Calls of active or inactive are those of the source. The call rests on the fitted dose curve; in most records, active means well fitted inhibition curve with a large enough effect; inconclusive means small, poorly fitted or top-dose-only effect; inactive means flat fitted curve, though single readings scatter.

One assay deals with HACAT. The assay can be described thus: qHTS assay to identify novel small-molecules to repurpose for Merkel cell carcinoma treatment (AID 1296009). The settings on record: MCC and control cell lines, CellTiter-Glo viability, 72 h; at 44.8 µM (top of the series) unless noted. A digest of the protocol:
(§1)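 Cells were treated for 72 hr at 37 degree celsius with compounds in 8- or 11-point dose response. Viability was read by CellTiter-Glo luminescence, normalized to no-cell (cytotoxicity) and DMSO controls.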
(Quantitative high-throughput screening tests each substance at several concentrations.)

In a further assay the test system is MCC-13. The assay is described as above. The note with it: MCC and control cell lines, CellTiter-Glo viability, 72 h; series mostly up to 46 µM. Summed up:
as §1
A general note: ATP-based viability assays read luminescence as a measure of living cells.

The subject of another assay is MCC-26. The description is as above. The settings on record: MCC and control cell lines, CellTiter-Glo viability, 72 h; series mostly up to 46 µM. A digest of the protocol: as §1
The subject of the next assay is NIH3T3. The assay can be described thus: Cytotoxic Profiling of Annotated Libraries Using Quantitative High-Throughput Screening (AID 1296008). The note with it: Five cell lines viability, CellTiter-Glo ATP luminescence, 48-72 h; max response: hits give low values. Summed up: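 Cells exposed to compounds for 48 or 72 hr at 37 degrees Celsius. Viability read as ATP-coupled luminescence with CellTiter-Glo after 10 min at room temperature.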

For a further assay, the system named is MKL-1. Put plainly: qHTS assay to identify novel small-molecules to repurpose for Merkel cell carcinoma treatment (AID 1296009). The note with it: MCC and control cell lines, CellTiter-Glo viability, 72 h; series mostly up to 46 µM. A digest of the protocol: as §1
The next assay has as its system WaGa. The assay is described as above. The note with it: MCC and control cell lines, CellTiter-Glo viability, 72 h; series mostly up to 46 µM. Summed up: as §1
The test system of the next assay is UISO. The description is as above. The settings on record: MCC and control cell lines, CellTiter-Glo viability, 72 h; series mostly up to 46 µM. A digest of the protocol: as §1
In the next assay the test system is MKL-2. The assay is described as above. The note with it: MCC and control cell lines, CellTiter-Glo viability, 72 h; series mostly up to 46 µM. A digest of the protocol: as §1
The subject of the next assay is HEK293T. Described as above. The note with it: MCC and control cell lines, CellTiter-Glo viability, 72 h; at 44.8 µM (top of the series). A digest of the protocol: as §1
Further: nearly all actives have a fitted effect of over 60% in size.
On the % scale 0 is the no-effect control and ±100 the full control effect; potency means the concentration at half of the fitted maximal effect.

For `O=C(O)c1ccc(-c2cc3cccnc3c(-c3ccc4nonc4c3)n2)cc1`, in the assay on HACAT, the outcome was inactive. The Potency result with MCC-13 and in the assay with MCC-26 was “inactive” in each case.
In the case of `CN(C)Cc1cccc(N=C(c2ccccc2)c2c(O)[nH]c3cc(C(=O)N(C)C)ccc23)c1`, the Potency in the assay with NIH3T3 is 13.2 µM (active). Further, the Potency result in the assay on MCC-13, in the assay on MKL-1 and in the assay on WaGa was “inactive” in each case.
As to `Oc1ccc(C2CCN(c3ccnc4ccccc34)CC2)cc1O`, the max response with NIH3T3 is -5.13%. Moreover, the Potency result in the assay with MCC-13, in the assay with MCC-26 and with UISO was “inactive” in each case.
With `COC1CCC(N(C(=O)C2CCC(C)CC2)c2cc(C3=CCCCC3)sc2C(=O)O)CC1` (stereo unspecified), the max response in the assay on NIH3T3 is -0.413%. In addition, the Potency result in the assay on MCC-13, with MKL-1, with MKL-2, in the assay on UISO and with WaGa was “inactive” throughout.
Take `Cc1nc(N)sc1-c1ccnc(Nc2ccc(N3CCOCC3)cc2)n1`: in the assay on NIH3T3, the Potency was 11.8 µM (active) and 1.84 µM (active). The Potency entry in the assay with MCC-26 and with MKL-2 was “inactive” throughout.
Regarding `COc1ccc(-c2nc(N3CCOCC3)c3sc(CN(C)c4ncc(C(=O)NO)cn4)cc3n2)cn1`, the Potency with NIH3T3 is 0.118 µM (active); in the assay on MCC-13, 0.0662 µM (active); in the assay on MCC-26, 0.0526 µM (active); in the assay on UISO it was 0.0235 µM (active); with WaGa it was 0.0026 µM (active).
For the molecule `CC(C)n1nc(-c2ccc3oc(N)nc3c2)c2c(N)ncnc21`, the Potency is 5.3 nM (active) and 259 nM (active) in the assay with NIH3T3; 0.0264 µM (active) in the assay with UISO.
Regarding `COc1cc(N2CCC(N3CCN(C)CC3)CC2)ccc1Nc1ncc(Cl)c(Nc2ccccc2S(=O)(=O)C(C)C)n1`, in the assay on NIH3T3, the Potency is 1.64 µM (active). The Potency result in the assay with MKL-2 and in the assay with UISO was “inactive” throughout.
Turning to `CO[C@@H](C(=O)N1Cc2[nH]nc(NC(=O)c3ccc(N4CCN(C)CC4)cc3)c2C1)c1ccccc1`, the Potency with NIH3T3 is 14.8 µM (active). For the same molecule, the Potency result in the assay with MKL-2 and with UISO was “inactive” throughout.
On to `CC1=C(/C=C/C(C)=C/C=C/C(C)=C/C(=O)Nc2ccc(O)cc2)C(C)(C)CCC1`, for which the Potency in the assay with NIH3T3 is 21.1 µM (active); in the assay with MKL-1, 26.6 µM (active); with MKL-2 it was 10.6 µM (active); in the assay on UISO, 9.44 µM (active); in the assay with WaGa it was 23.7 µM (active).
On to `CN(C[C@@H]1COCCO1)S(=O)(=O)Nc1ccc2ccc3ncc(-c4cnn(C)c4)cc3c(=O)c2c1`, for which the Potency in the assay on NIH3T3 was 1.32 µM (active) and 8.2 µM (active). For the same molecule, the Potency entry in the assay on MCC-13, in the assay with MKL-1 and in the assay with WaGa was “inactive” throughout.
Regarding `NC(=O)[C@@H](CCC(F)(F)F)N(Cc1ccc(-c2ncon2)cc1F)S(=O)(=O)c1ccc(Cl)cc1`, the max response in the assay with NIH3T3 was -26.9%. Further, the Potency entry with MCC-13, in the assay with MKL-1, in the assay with MKL-2, in the assay with UISO and in the assay on WaGa was “inactive” in each case.
`COc1cc2ncnc(Nc3ccc(F)c(Cl)c3)c2cc1OCCCN1CCOCC1`: in the assay with NIH3T3, the max response was -12.1% and -4.13%. In addition, in the assay on MCC-26, the Potency result is “inactive”. For the same molecule, the Potency with MKL-2 is 13.3 µM (active); in the assay on UISO it was 26.6 µM (active).
In the case of `C=CCc1ccc(O)c(-c2ccc(O)c(CC=C)c2)c1`, in the assay with NIH3T3, the max response was -7.37%. The Potency result in the assay on MCC-13 and in the assay with WaGa was “inactive” in each case.
`CN(C)C1CCN(C(=O)c2ccc(NC(=O)Nc3nc(N4CCOCC4)nc(N4CCOCC4)n3)cc2)CC1`: the Potency was 0.0935 µM (active) in the assay on NIH3T3; 0.833 µM (active) with MCC-26; 0.132 µM (active) in the assay on MKL-1; 0.296 µM (active) in the assay on MKL-2; 0.0264 µM (active) in the assay with UISO; 0.105 µM (active) with WaGa.
In the case of `COc1cc(N2CCC(N3CCN(C)CC3)CC2)ccc1Nc1ncnc(Nc2ccccc2S(=O)(=O)C(C)C)n1`, the Potency is 3.32 µM (active) and 3.66 µM (active) in the assay on NIH3T3; 11.8 µM (active) in the assay on MCC-26. For the same molecule, the Potency result with MKL-2 and in the assay on WaGa was “inactive” throughout.
On to `O=C(O)c1ccc(-c2c[nH]c3ncc(-c4ccccc4)cc23)cc1C1CCCC1`, for which the result in the assay with HACAT and in the assay with HEK293T was inactive. The Potency entry in the assay with MCC-13, with MCC-26, in the assay on MKL-1, in the assay with UISO and in the assay with WaGa was “inactive” each time.
Turning to `O=C1NC(=O)C(=Cc2cccc(C(F)(F)F)c2)S1`, the max response in the assay with NIH3T3 was -7.62%. Moreover, the Potency result with MCC-13, in the assay on MKL-1, in the assay on MKL-2 and in the assay with WaGa was “inactive” in each case.
On to `O=C(NOCC(O)CO)c1cc(Br)c(F)c(F)c1Nc1ccc(I)cc1F` (stereo unspecified), for which the Potency entry in the assay on MKL-1, with MKL-2, in the assay on UISO and with WaGa was “inactive” in each case.
In the case of `CCC(=O)NC[C@H](Cc1ccc(OCCc2nc(-c3ccccc3)oc2C)cc1)NC(C)=CC(=O)c1ccc(C(F)(F)F)cc1`, the Potency result in the assay on MCC-13 and with MCC-26 was “inactive” in each case. In addition, the results for the Potency in the assay on MKL-1 and with WaGa were 7.43 µM (active) and 4.69 µM (active), respectively.
Regarding `Clc1ccc(C(c2ccc(Cl)cc2)n2cc[n+](CC(OCc3ccc(Cl)cc3Cl)c3ccc(Cl)cc3Cl)c2)cc1` (stereo unspecified), the Potency result in the assay on MCC-13 and in the assay with MCC-26 was “inactive” in each case. In addition, the values for the Potency with MKL-1 and in the assay on MKL-2 were 20.9 µM (active) and 10.5 µM (active), respectively.
For the molecule `CC/C(=C(\c1ccccc1)c1ccc(OCCN(C)C)cc1)c1ccccc1`, the Potency in the assay with MKL-2 is 26.6 µM (active); in the assay on UISO it was 21.1 µM (active).
For the molecule `CC(C)C[C@H](CC(=O)O)C(=O)N[C@@H](Cc1c[nH]c2ccccc12)C(=O)N[C@@H](C)c1ccccc1`, the Potency result with MCC-13, with MCC-26 and in the assay with UISO was “inactive” in each case. Also, the Potency was 4.69 µM (active) in the assay with MKL-1 and 3.32 µM (active) with WaGa.

(Values after PubChem BioAssay (NCATS).)
